The results in this text go back to PubChem BioAssay AID1030 (National Center for Advancing Translational Sciences (NCATS), 2008).

Values joined by “and” are separate entries in the source; they are usually repeats but may differ in a detail not shown here. Equal values may be shown once. In all, about 220,000 compounds went through this assay and about 16,000 (7.3%) were called active. Entries that show only a call come without a potency. Inconclusive results (about 25%) are left out. The sample holds actives, similar compounds and a random draw of the others, so the mix is not that of the screen. Values without a mark were called inactive. Calls follow the shape of the dose curve; as a rule, active = well fitted inhibition curve with a large enough effect (not every such curve was filed as active); inconclusive = small, poorly fitted or top-dose-only effect, or another doubt; inactive = no such curve, though single readings can be large or run the other way. Peptide text beside a SMILES is read from it. * marks the point of attachment. OPac = O=C(CO*)c1ccccc1; Bz = O=C(c1ccccc1)*
Potency is read from the fitted curve at half-maximal effect.

Chain of Aldehyde dehydrogenase 1A1 (Homo sapiens) (P00352 whole entry, looked up): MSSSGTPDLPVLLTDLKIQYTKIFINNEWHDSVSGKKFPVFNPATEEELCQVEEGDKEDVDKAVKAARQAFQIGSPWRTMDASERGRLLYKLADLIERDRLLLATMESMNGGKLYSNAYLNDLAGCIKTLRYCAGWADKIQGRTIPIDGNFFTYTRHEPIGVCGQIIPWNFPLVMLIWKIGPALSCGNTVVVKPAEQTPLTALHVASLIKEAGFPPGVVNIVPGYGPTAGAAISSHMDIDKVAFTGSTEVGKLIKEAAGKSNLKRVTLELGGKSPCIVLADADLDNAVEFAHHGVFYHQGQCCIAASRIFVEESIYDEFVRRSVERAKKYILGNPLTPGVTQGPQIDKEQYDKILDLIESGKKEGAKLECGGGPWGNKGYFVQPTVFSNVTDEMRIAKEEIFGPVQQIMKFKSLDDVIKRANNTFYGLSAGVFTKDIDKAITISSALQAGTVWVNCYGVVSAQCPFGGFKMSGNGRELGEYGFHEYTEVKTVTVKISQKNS

The experiment addresses Aldehyde dehydrogenase 1A1 (Homo sapiens) (UniProt P00352). Briefly: qHTS Assay for Inhibitors of Aldehyde Dehydrogenase 1 (ALDH1A1). As to conditions: Purified ALDH1A1, NADH fluorescence, propionaldehyde substrate; series mostly up to 75.3 µM. Background: Quantitative high-throughput screening tests each substance at several concentrations.
In the case of `O=C(Nc1ccccc1Cc1ccccc1)c1ccc2c(c1)SC1=NS(=O)(=O)CCN12`, the Potency was 7.94 µM (active).

In the case of `Cc1ccc(S(=O)(=O)N(C)C)cc1NC(=O)COC(=O)c1c(C)noc1C`, the Potency result was “inactive”.

On to `CN(C)C(CNC(=O)c1ccc(S(=O)(=O)NCc2ccco2)cc1)c1ccccc1` (centres undefined), for which the Potency entry is “inactive”.

Turning to `COc1cc(CC(=O)N/N=C/c2ccccc2)c([N+](=O)[O-])cc1OC`, the Potency entry is “inactive”.

As for `O=C(Nc1ccon1)c1sc2ccccc2c1Cl`, the Potency entry was “inactive”.

In the case of `CCC(CC)NC(=O)CSc1nnc(-c2c[nH]c3ccccc23)o1`, the Potency result is “inactive”.

Regarding `CC(=O)NC1=NN(C(C)=O)C(C)(CCS(=O)(=O)c2ccc(Cl)c(Cl)c2)S1` (centres undefined), the Potency entry was “inactive”.

With `CC(C)C(C)(C#N)NC(=O)CSc1nc2scc(-c3ccccc3)c2c(=O)[nH]1` (centres undefined), the Potency is 11.2 µM (active).

For the molecule `Cc1nnsc1C(=O)Nc1cccc(Cl)c1C`, the Potency entry was “inactive”.

Turning to `O=[N+]([O-])c1cccc(-c2nnc3c4ccccc4c4ccccc4n23)c1`, the Potency result is “inactive”.

In the case of `Cc1nnc(SCC(N)=O)n1CC1CCCO1` (centres undefined), the Potency result was “inactive”.

Turning to `C/C(Cl)=C\Cn1c(Nc2cccc(C)c2)nc2c1c(=O)n(C)c(=O)n2C`, the Potency is 20 µM (active).

On to `O=C(CN(Cc1ccccc1)C(=O)c1ccc2c(c1)OCCO2)NCc1ccc2c(c1)OCO2`, for which the Potency is 0.631 µM (active).

In the case of `Cc1ccc(NC(=O)CNCc2ccccn2)cc1S(=O)(=O)N(C)C`, the Potency result was “inactive”.

Consider `COc1ccc(NC(=O)CN(C)CC(=O)Nc2cccc(C(F)(F)F)c2)cc1`, for which the Potency result was “inactive”.

For `O=C(CN1CCOCC1)Nc1cc(Cl)ccc1Cl`, the Potency entry was “inactive”.

Take `Cc1ccc(SCC(=O)Nc2ncc(C)s2)cc1`: the Potency result was “inactive”.

Regarding `O=C(Nc1ccccc1C(=O)N1CCOCC1)c1ccc(Cl)cc1`, the Potency result is “inactive”.

`CCNc1nc(-c2cc3ccccc3o2)cs1`: the Potency result was “inactive”.

Regarding `COc1ccc(N2CC(C)Cn3c2nc2c3c(=O)n(Cc3ccccc3F)c(=O)n2C)c(OC)c1` (centres undefined), the Potency was 17.8 µM (active).

In the case of `COc1ccc(SCc2noc(C(=O)NCC3CCCO3)c2C(=O)O)cc1` (centres undefined), the Potency result is “inactive”.

As for `CC1CCCCC1NC(=O)CCS(=O)(=O)c1cccc2nonc12` (centres undefined), the Potency is 10 µM (active).

Regarding `COCCNC(=S)Nc1cc(S(=O)(=O)N2CCOCC2)ccc1N1CCCCC1`, the Potency is 5.01 µM (active).

With `CCCC[C@@H]1C[C@H]1C(NC(=O)c1ccc(-c2ccccc2)cc1)c1ccc(-c2ccccc2)cc1` (some centres undefined), the Potency result is “inactive”.

As for `O=C(NCc1ccccn1)c1cc(Br)ccc1Cl`, the Potency result was “inactive”.

As to `Cc1cccc(N2C(=O)SC(SC(=Nc3ccccc3)Nc3ccccc3)C2=O)c1` (centres undefined), the Potency is 15.8 µM (active).

Turning to `Oc1ccc(N=Nc2nccs2)c(O)c1`, the Potency result was “inactive”.

In the case of `CC(=O)N1N=C(c2ccccc2)OC1c1cccnc1` (centres undefined), the Potency result is “inactive”.

Take `Cc1ccc(C(=O)N/C(=C/c2cccs2)C(=O)NCC2CCCO2)cc1` (centres undefined): the Potency entry is “inactive”.

For the molecule `CCO[C@H]1OC(C(=O)NCc2ccccc2)=C[C@@H](c2coc3ccccc3c2=O)[C@@H]1CCCO`, the Potency entry is “inactive”.

In the case of `COc1ccc(/C=C2\SC(=N)N(c3ccc(F)cc3)C2=O)cc1`, the Potency entry is “inactive”.

For `O=C(NC(=S)Nc1ccc(S(=O)(=O)N2CCOCC2)cc1)c1ccccc1[N+](=O)[O-]`, the Potency was 7.94 µM (active).

For `CCOC(=O)N1CCN(C(=O)c2ccccc2N(Cc2ccccc2)S(=O)(=O)c2ccc(OC)cc2)CC1`, the Potency entry is “inactive”.

Regarding `CCCCCCCC[C@@H](O)/C=C/C=C/C=C\[C@@H](O)CCCC(=O)O`, the Potency result was “inactive”.

For the molecule `COc1ccc(CCNC(=O)CN(c2ccccc2)S(C)(=O)=O)cc1`, the Potency entry was “inactive”.

As for `COc1cc(CNCCN(C)C)ccc1OCc1c(F)cccc1Cl`, the Potency entry was “inactive”.

Turning to `COc1ccc(C(=O)CSc2nnc(-c3ccco3)o2)cc1`, the Potency entry is “inactive”.

On to `Cc1ccc(SCCC(=O)NCc2ccccn2)cc1`, for which the Potency result was “inactive”.

Turning to `CCOC(=O)C(NC(C)=O)C(=O)Nc1ccc(OC)cc1` (centres undefined), the Potency entry was “inactive”.

In the case of `COc1ccc(-n2c(O)c(C=NCC(c3ccco3)N3CCCC3)c3ccccc3c2=O)cc1OC` (centres undefined), the Potency result is “inactive”.

Take `O=C(/C=C\NCC(=O)c1ccccc1)c1ccccc1`: the Potency is 2.51 µM (active).

Turning to `O=C(CN(C(=O)c1csnn1)c1cccc(F)c1)NCc1ccc(F)cc1`, the Potency entry was “inactive”.

In the case of `Cc1ccc(S(=O)(=O)N2CCN(CC(=O)N/N=C/c3ccc(Br)s3)CC2)cc1`, the Potency entry is “inactive”.

Take `Cc1ccc(-n2nc3cc(Cl)c(NC(=O)c4ccco4)cc3n2)cc1`: the Potency result was “inactive”.

For the molecule `O=C(NNc1ccccn1)c1ccc(Cl)nc1`, the Potency entry was “inactive”.

For `Cc1ccc(N=C2NC(=O)/C(=C/C=C/c3ccco3)S2)cc1C`, the Potency was 7.94 µM (active).

Take `COC(=O)C(C(=O)OC)C1c2ccccc2C=C(C2CC2)N1C(=O)OC` (centres undefined): the Potency result is “inactive”.

For `COc1ccc(OCCCn2cccc2/C=C2/C(=N)N3OC(C)=CC3=NC2=O)cc1`, the Potency result was “inactive”.

Regarding `CC(C)C(=O)Nc1nnc(Sc2ccc(N(C)C)cc2)s1`, the Potency was 25.1 µM (active).

Turning to `CCCn1c(N)c(C(=O)CSc2nc3ccccc3c(=O)n2-c2ccc(OC)cc2)c(=O)[nH]c1=O`, the Potency result is “inactive”.

On to `O=c1c(-c2ccccc2)cnc2n1CCS2`, for which the Potency result is “inactive”.

Turning to `Cn1c(=O)[nH]c(=O)c2c1nc(Br)n2CCCCSc1nc2ccccc2o1`, the Potency entry is “inactive”.

On to `N#Cc1cccc(CS(=O)(=O)c2nnnn2-c2cc(C(F)(F)F)cc(C(F)(F)F)c2)c1`, for which the Potency result was “inactive”.

For the molecule `CSCCC(=O)N1CCCC(CNC(=O)c2ccccc2Cl)C1` (centres undefined), the Potency result is “inactive”.

Take `CCN(CC)C(=O)N(CC)Cc1ccccc1`: the Potency result was “inactive”.

For the molecule `CN(C)S(=O)(=O)c1ccc2oc(SCC(=O)Nc3ccccc3F)nc2c1`, the Potency result is “inactive”.

For `COc1ccc(/C=C/NC(=O)Cc2ccc(OC)c(OC)c2)cc1`, the activity, negative = inhibition is 8.87% [at 13.5 µM] and 1.01% [at 13.5 µM].

Turning to `CCOC(=O)C1(S(=O)(=O)c2ccccc2)CCN(Cc2ccccc2)CC1`, the Potency entry was “inactive”.

Take `C[C@H]1Cc2c(COc3ccccc3)nc3c(c2CO1)CN(C(=O)NCc1ccco1)CC3`: the activity, negative = inhibition is -1.72% [at 13.5 µM].

As to `COc1ccc(OC)c(S(=O)(=O)NCCC(C)C)c1`, the Potency was 14.1 µM (active).

Consider `O=C(C1CCN(S(=O)(=O)c2ccc(Br)s2)CC1)N1CCN(C2CCCCC2)CC1`, for which the Potency result is “inactive”.

`O=C(Nc1ncc2c(n1)CC(c1ccco1)CC2=O)c1ccc(Cl)cc1` (centres undefined): the Potency was 10 µM (active).

Regarding `CC1CC(=O)Nc2ccccc2N1S(=O)(=O)c1cccs1` (centres undefined), the Potency result is “inactive”.

With `CC(Oc1ccc(Br)cc1Br)C(=O)NC1CCCC1` (centres undefined), the Potency result is “inactive”.

For the molecule `Cc1ccccc1-c1n[nH]c(=S)n1/N=C/c1ccc(-c2ccccc2Br)o1`, the Potency was 14.1 µM (active).

Take `CC(C)CC[n+]1ccn(C2=C([O-])c3ccccc3C(=O)/C2=N\S(=O)(=O)c2ccccc2)c1`: the Potency was 8.91 µM (active).

As for `CN(C)S(=O)(=O)c1ccc(NC(=O)COC(=O)Cn2[nH]c(=O)c3ccccc3c2=O)cc1`, the Potency was 28.2 µM (active).

With `Cc1ccc(CCCOC(=O)C[N+]2(C)CCCCC2)cc1`, the Potency result was “inactive”.

For the molecule `O=C(CSc1ncccn1)NCCc1ccccc1`, the Potency entry is “inactive”.

Consider `COc1ccc(S(=O)(=O)NCC2CCCN(C(=O)c3occc3C)C2)cc1` (centres undefined), for which the Potency was 4.47 µM (active).

As for `C=CCNC(=O)/C(=C\c1cccc([N+](=O)[O-])c1)NC(=O)c1ccccc1`, the Potency result is “inactive”.

Turning to `O=C(N/C(=C\c1ccc(F)cc1)C(=O)N1CCCCCC1)c1ccccc1`, the Potency result is “inactive”.

As for `CC(=O)c1c(-c2ccccc2)c2ccccc2[nH]c1=O`, the Potency result was “inactive”.

Turning to `Fc1ccc(CNc2nc3ccccc3n3nnnc23)cc1`, the Potency result is “inactive”.

As to `Cc1cc(C(F)(F)F)c(C#N)c(SCC(=O)NC2CC2)n1`, the Potency entry is “inactive”.

In the case of `Cc1ccc(N=Nc2c(C)[nH]n(-c3ccccc3)c2=O)cc1`, the Potency result was “inactive”.

With `Cc1nn(CC2CC2)c(=O)n1N(C)c1ncc(C(F)(F)F)cc1Cl`, the Potency result is “inactive”.

As for `Cc1cccc(CCNS(=O)(=O)c2ccc(S(=O)(=O)NC3CCCC3)cc2)c1`, the Potency result was “inactive”.

Turning to `COC(=O)c1sc(C(F)(F)F)c(-c2ccccc2)c1S(=O)(=O)N(C)C`, the Potency entry was “inactive”.

With `COc1ccc(-c2c(C)cc3oc(=O)cc(-c4ccccc4)c3c2C)cc1C=O`, the Potency was 0.126 µM (active).

For the molecule `Cn1ncc(N2CCN(S(=O)(=O)c3ccc(Br)cc3)CC2)c(Cl)c1=O`, the Potency entry was “inactive”.

Regarding `COCC(C)NC(=O)c1ccc(Cl)c(Cl)c1` (centres undefined), the Potency entry was “inactive”.

For the molecule `COc1ccc(N2C(=O)C(CC(=O)Nc3ccc(F)cc3)N(CCc3cccs3)C2=O)cc1` (centres undefined), the Potency result was “inactive”.

For the molecule `Cc1ccc(Cl)cc1-c1ccc(/C=N/n2cnnc2)o1`, the Potency entry was “inactive”.

On to `CSc1nnc2c(n1)OC(c1cn(C)c3ccccc13)N(C(C)=O)c1ccccc1-2` (centres undefined), for which the Potency is 3.98 µM (active).

Regarding `O=C(NCc1ccc2c(c1)OCO2)C1CCCN(S(=O)(=O)c2cccs2)C1` (centres undefined), the Potency result is “inactive”.

Take `Oc1ccccc1/C=N/n1c(-c2cccs2)n[nH]c1=S`: the Potency is 15.8 µM (active).

Take `CCOc1ccc(Nc2nc(Cc3nnc(SCC(=O)NC4CCCC4)n3C)cs2)cc1`: the Potency entry is “inactive”.

As to `COc1ccc(CCNCC(O)Cn2ccc3ccccc32)cc1OC` (centres undefined), the Potency result is “inactive”.

Consider `CCOC(=O)c1sc(=S)n(-c2cccc(OC)c2)c1N`, for which the Potency is 22.4 µM (active).

In the case of `COc1ccc(N2CCN(Cc3ccc(Br)s3)CC2)cc1`, the Potency was 25.1 µM (active).

With `CN1C(=O)C(CC(=O)Nc2ccccc2)S/C1=N/c1nccs1` (centres undefined), the Potency entry was “inactive”.

Regarding `COc1ccccc1OCCNC(=O)c1cc([N+](=O)[O-])cc([N+](=O)[O-])c1`, the Potency entry is “inactive”.

With `Cc1cccc(NC(=O)Nc2nnc(-c3ccccc3)o2)c1`, the Potency entry is “inactive”.

For `Cc1nc(C)c(-c2csc(NCCc3ccccc3)n2)s1`, the Potency result is “inactive”.

`COc1cccc(C2/C(=C(/O)c3ccncc3)C(=O)C(=O)N2CCCN(C)C)c1` (centres undefined): the Potency result is “inactive”.

Consider `CN1CCN(C(=O)C2=C[C@H](c3ccc4c(c3)OCO4)C[C@H](OCc3ccc(CO)cc3)O2)CC1`, for which the Potency entry is “inactive”.

As to `OCCC1CN(Cc2cccc(O)c2)CCN1CCc1ccccc1` (centres undefined), the Potency entry is “inactive”.

`Cn1cc(CN2CCCC(CO)C2)c(-c2ccc(Oc3ccccc3)cc2)n1` (centres undefined): the Potency result is “inactive”.

With `CCCc1nc(NCc2ccc3c(c2)OCO3)c2nnn(Cc3ccccc3Cl)c2n1`, the Potency entry was “inactive”.

As for `O=C(CNC(=O)c1ccccc1)NCC(=O)OCC(=O)c1ccccc1` (Bz-Gly-Gly-OPac), the Potency entry is “inactive”.

Take `O=C(/C=C/NNC(=O)c1cccc(Br)c1)c1ccccc1`: the Potency is 2.82 µM (active).

Regarding `Cn1c(Cc2cccc3ccccc23)nnc1SCC(=O)N1CCN(c2cccc(Cl)c2)CC1`, the Potency entry is “inactive”.

For `CC(C)=CCN1CCC2(CCc3ccccc32)CC1`, the Potency entry is “inactive”.

In the case of `CCCCC/C=C\C/C=C\CCCCCCCCCC(N)=O`, the Potency entry was “inactive”.

As for `NS(=O)(=O)c1ccc(NC(=S)NC(=O)c2cccnc2)cc1`, the Potency result is “inactive”.

As to `CC(C)(C)c1cc(C(=O)N/N=C/c2ccc([N+](=O)[O-])s2)n[nH]1`, the Potency entry is “inactive”.

On to `COc1ccc(C2=NN(c3ccccc3)C(c3cccs3)C2)cc1` (centres undefined), for which the Potency result is “inactive”.

Turning to `O=C(N/N=C/c1cccc([N+](=O)[O-])c1)C1CC(=O)N(c2ccc(Br)cc2)C1` (centres undefined), the Potency result is “inactive”.
